About 83,000 compounds went through this panel and 20% of them were active in at least one assay; those are over-represented in the sample as a whole.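 Activity criterion: percent growth below 10, measured after cells in 96-well plates were exposed to a single compound concentration for 48 hours.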 A number with no mark means an inactive call. Calls of active or inactive are those of the source.

The subject of this assay is SK-MEL-28 melanoma. The assay can be described thus: NCI-60 one-dose screen, 48 h (100 = growth as untreated, 0 = no growth, -100 = all killed). Particulars: 10 µM unless noted.
As for `NC(=O)c1c(NC(=O)c2ccc(Cl)cc2)sc2c1CCC(=O)C2`, the growth was 99.2%.

As for `COc1ccc(/C(C)=C(\c2ccc(OCCN3CCCCCC3)cc2)c2ccc(OC(=O)c3ccccc3)cc2)cc1`, the growth was 54.9%. With `Clc1ccc(-c2cn3ccsc3n2)c(Cl)c1Cl`, the growth was 120%. Under `COc1ccc(Cl)cc1Nc1nc(C(F)(F)F)ccc1C(=O)N/N=C/c1ccccc1Cl` stands 32.5%.

Regarding `Cc1cc(C)cc(Nc2ccc([N+](=O)[O-])c(NCCN3CCOCC3)n2)c1`, the growth was 60.9%. Turning to `C=CCn1c(SCC(=O)Nc2ccc(C(=O)/C=C/c3cc(OC)c(OC)c(OC)c3)cc2)nnc1-c1cc(-c2ccc(OC)cc2)nc2ccccc12`, the growth is 101%. With `C#CCOc1cccc(-c2ncc3cc(NC(=O)CCl)ccc3n2)c1`, the growth is 53.9%. The same measure for `Cn1cc(-c2nn3cc(-c4ccccc4)nc3s2)c2ccccc21`: 71.1%.

For `Cc1cc2nc3c4ccccc4n(CCN(C)C)c3nc2cc1C`, the growth was 20.1%.

With `CCC(C)Nc1ccc(NC(C)CC)cc1` (stereo not given), the growth was 104%. As for `O=C(CCCCCCN1CC(=O)N2[C@@H](C3CCCCC3)c3[nH]c4ccccc4c3C[C@H]2C1=O)NO`, the growth was 60.7%.

As for `C(/C=C/c1ccccc1)=Nc1ccc(CCc2ccc(N=C/C=C/c3ccccc3)cc2)cc1`, the growth was 109%.

On to `Cc1c2ccccc2nc2c1ccc1cccnc12`, for which the growth was 113%. Turning to `Cc1ncc(C(=O)Nc2ccc(CN3CCN(C)CC3)c(C(F)(F)F)c2)cc1C#Cc1cnc(N)c2cnccc12`, the growth was -0.469% (active). As for `CC(C)(C)C(=O)/C=C/c1ccc([N+](=O)[O-])cc1`, the growth was 92.1%. The same measure for `N#Cc1c(-c2ccccc2)nc2c(c(-c3ccccc3)nn2-c2ccccc2)c1-c1ccc(N2CCOCC2)cc1`: 107%; for `Cc1ccc(C)n1/C=C/n1c(C)ccc1C`: 125%; for `CN(C)Cc1ccc(C(=O)Nc2ccc3ncnc(Nc4ccc(Oc5cccc(F)c5)c(Cl)c4)c3c2)cc1`: -89.1% (active). The same measure for `O=c1[nH]cnc2c1C(c1ccc(Br)cc1)c1sc3c(F)cccc3c1O2` (stereo not given): 105%. The same measure for `CS(=O)(=O)Nc1cncc(-c2ccc3ncnc(Nc4ccc(F)c(Cl)c4)c3c2)c1`: 42.7%; for `Cc1cc(N2CCN(C)CC2)nc(NCc2cc(Nc3ccnc4cc(Cl)ccc34)ccc2F)n1`: -75.4% (active). Turning to `COc1ccc(-c2ccc(=O)oc2C#Cc2cc(OC)c(OC)c(OC)c2)cc1O`, the growth was 38.9%. The same measure for `COc1cc(/C=C2\C(=O)N(c3c(Cl)cccc3Cl)c3ccccc32)cc(OC)c1OCCCCCCn1c2ccccc2c(=O)c2ccccc21`: 99%. In the case of `CC/C=C1/C(=O)C=C[C@@H]1C/C=C\CCCC(=O)OC`, the growth was 89.5%. The same measure for `COc1ccc2c(c1)c(-c1nonc1-c1cn(C)c3ccc(OC)cc13)cn2C`: 60.8%; for `C=C1C(=O)O[C@H]2[C@H]1CC/C(COC(=O)/C=C\C(=O)NCc1ccc(Cn3c(=O)sn(-c4ccccc4)c3=O)cc1)=C\CC[C@@]1(C)O[C@@H]21`: 94.4%; for `Cc1nn(-c2ccccc2)c(/N=C/N(C)C)c1/C=C/C(=O)c1ccc(Cl)cc1`: 89.6%.

In the case of `C#CC#CC#CC#CC#CC#CC#CC#CCC1OCC(COC(=O)O[C@@H](C(=O)O[C@H]2C[C@@]3(O)[C@@H](OC(=O)c4ccccc4)[C@@H]4[C@]5(OC(C)=O)CO[C@@H]5C[C@H](O)[C@@]4(C)C(=O)[C@H](OC(C)=O)C(=C2C)C3(C)C)[C@@H](NC(=O)c2ccccc2)c2ccccc2)O1` (stereo not given in full), the growth was 59.2%. The same measure for `COc1ccc(/C=C/C(=O)c2cc3c(N)c(C(=O)Nc4ccc(OC)cc4)sc3nc2C)cc1`: 55.7%; for `N=C(N)c1ccc(-c2ccc(-c3ccc(Cl)cc3)o2)o1`: 96.9%; for `COc1ccc(-c2nnc(SCC(=O)Nc3ccc(/C(C)=N\O)cc3)n2-c2ccccc2)cc1OC`: 87.3%. Take `Cc1ccc(-c2nc(C#N)c(S(=O)(=O)NCCO)o2)cc1`: the growth was 70.7%.

Turning to `N#CC(C#N)N=Nc1ccc(Cl)cc1Cl`, the growth was 70.3%. Under `C=CCOC(=O)C1=C(C)NC(=O)NC1c1c(Cl)n(C)c2ccccc12` (stereo not given) stands 99.6%. `CCCCCCCCn1ccc2cc(NC(=O)Cn3cc(CN4CCCCCC4)nn3)ccc21`: the growth is -86.1% (active).

For `O=C(CN1C(=O)NC2NC(=O)NC21)N/N=C/c1ccc(Cl)cc1Cl` (stereo not given), the growth was 109%. On to `COc1cc(C2=NN(C(C)=O)C(c3ccc(N(C)C)cc3)C2)cc(OC)c1OC` (stereo not given), for which the growth was 106%. Turning to `COc1cccc(/C=C/C(=O)c2cc3c(N)c(C(=O)Nc4cccc(Cl)c4C)sc3nc2C)c1`, the growth was 16.3%. The same measure for `CCCn1c(=S)sc2c1nc(C)n1c(Nc3ccccc3)nnc21`: 104%.

For `OC(c1ccccc1)(c1ccccc1)c1ccccc1-c1ccccc1`, the growth was 109%.

For the origin of these results see PubChem BioAssay (NCI).
